# Measurements as given in ChEMBL document CHEMBL3433997, “St. Jude Leishmania screening dataset” (2016).
# Columns and labels:
# Assay type in all cases: functional
# [1] = target: Solute carrier family 2, facilitated glucose transporter member 1 (Homo sapiens) (UniProt P11166); test: ST_JUDE_LEISH: Cytotoxicity at 2uM final concentration against transgenic Leishmania Mexicana promastigotes LmGLUT1 that are glucose transport deficient and complemented with the human glucose transporter GLUT1. Activity is measured by DNA content using SYBR green in vitro
# Chain of Solute carrier family 2, facilitated glucose transporter member 1 (Homo sapiens) (P11166 whole entry): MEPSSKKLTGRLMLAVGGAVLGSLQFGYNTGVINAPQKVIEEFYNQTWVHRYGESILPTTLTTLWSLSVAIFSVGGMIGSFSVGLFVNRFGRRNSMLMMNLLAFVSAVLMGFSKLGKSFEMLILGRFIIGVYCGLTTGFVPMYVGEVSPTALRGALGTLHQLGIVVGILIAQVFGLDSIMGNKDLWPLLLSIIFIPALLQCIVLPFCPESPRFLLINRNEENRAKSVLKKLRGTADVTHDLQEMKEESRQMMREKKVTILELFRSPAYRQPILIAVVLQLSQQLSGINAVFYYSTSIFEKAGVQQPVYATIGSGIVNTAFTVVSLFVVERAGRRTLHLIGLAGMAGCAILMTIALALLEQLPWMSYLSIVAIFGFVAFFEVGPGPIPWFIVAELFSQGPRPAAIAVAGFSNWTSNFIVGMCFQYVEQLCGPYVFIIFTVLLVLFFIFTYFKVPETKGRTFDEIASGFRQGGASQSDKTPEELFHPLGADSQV
# [2] = target: Hexose transporter 1 (Plasmodium falciparum) (UniProt O97467); test: ST_JUDE_LEISH: Cytotoxicity at 2uM final concentration against transgenic Leishmania Mexicana promastigotes LmPfHT that are glucose transport deficient and complemented with the Plasmodium falciparum hexose transporter. Activity is measured by DNA content using SYBR green in vitro
# [3] = target: Glucose transporter (Leishmania mexicana) (UniProt O61059); test: ST_JUDE_LEISH: Cytotoxicity at 2uM final concentration against transgenic Leishmania Mexicana promastigotes LmGT2 that are glucose transport deficient and complemented with the L. Mexicana glucose transporter 2. Activity is measured by DNA content using SYBR green in vitro
Compound,inhibition [1],inhibition [2],inhibition [3]
Oc1ccc(CCNc2nc(NCCCOc3cccc(CN4CCCCC4)c3Cl)nc(N3CCNCC3)n2)cc1,3.62%,1.93%,3.74%
Cc1c(C(=O)NCc2ccncc2)sc2nc(-c3cccc([N+](=O)[O-])c3)cn12,0.53%,-1.39%,-3.15%
O=C(CN(c1cccc(C(F)(F)F)c1)S(=O)(=O)c1ccc(Cl)cc1)NCCC(c1ccccc1)c1ccccc1,-0.18%,-0.47%,-2.89%
CC(C)COc1ccc(Cl)cc1Cc1ccc(-c2nc3ccc(Br)cc3[nH]2)o1,5.75%,5.74%,4.95%
O=c1cc(NCCCCNCc2cccc(Br)c2)[nH]c2ccccc12,5.23%,5.07%,3.39%
CCOc1ccccc1C=CC(=O)Nc1ccc2nc(N3CCN(C)CC3)cc(C)c2c1,5.87%,2.96%,4.24%
Cc1cc(CN2CCC(N3CC(c4ccccc4)(c4ccccc4)OC3=O)C2)ccc1O (stereo unspecified),4.14%,3.7%,8.06%
CCC(C(=O)Nc1cc(=O)[nH]c2nc(-c3ccco3)nn12)c1ccccc1 (stereo unspecified),0.95%,1.55%,1.71%
O=C(Nc1cccc(F)c1)N(Cc1ccc(-c2ccc(CN3CCNCC3)cc2)cc1)C1CCN(Cc2ccccc2)CC1,-0.04%,-0.99%,-1.59%
Clc1ccc(Nc2nc(NCc3ccccc3)nc(N/N=C/c3ccccn3)n2)cc1,83.7%,83.5%,77.6%
O=C(Nc1ccc(Cl)cc1)c1ccc(S(=O)(=O)NCC2CCN(CC3CCCCC3)CC2)cc1,2.97%,1.04%,1.4%
Cc1cccc2nc(-c3ccc(-c4cccc(CNCCNC(=O)c5ccnn5C)c4)cc3)[nH]c12,0.53%,1.5%,-3.68%
Oc1ccc(Cc2cc(Oc3c(I)cc(CCc4ncc[nH]4)cc3I)ccc2O)cc1,0.12%,1.92%,1.23%
COc1cccc(-c2nc(Nc3ccncc3)c3ncn(C)c3n2)c1,3.21%,3.6%,2.65%
COC(=O)c1cc(NC(=O)Nc2ccc(Cn3ncc(N4CCCNCC4)c(Cl)c3=O)cc2)cc(C(=O)OC)c1,0.7%,1.45%,1.92%
Cc1cccc(CNc2nc(C)cc(N[C@@H](Cc3ccccc3)C(=O)NC3CCCC3)n2)c1,16.1%,12.4%,7.72%

Compound,inhibition [1],inhibition [2],inhibition [3]
Cc1[nH]c(C)c(-c2ccc(OCCCCSc3ccncc3)cc2)c(=O)c1Br,8.71%,6.45%,8.94%
Nc1nc(N)c2c(Cc3ccccc3)cccc2n1,0.09%,4.13%,2.02%
O=C(Nc1ccc2[nH]c(-c3ccc4nc(NC(=O)C5CCCCC5)sc4c3)nc2c1)C1CCCCC1,0.5%,-0.34%,-1.71%
COC(=O)c1ccc(CCC(C)NCC(O)c2cccc(C(F)(F)F)c2)cc1 (stereo unspecified),0.8%,0.12%,3.23%
Cc1cccc2nc(-c3cccc(-c4ccc(CN5CCN(CCO)CC5)cc4)c3)[nH]c12,2.28%,0.97%,-0.97%
C[C@H](Cc1ccc(OCCCCCOc2ccc(C[C@@H](C)NC[C@H](O)c3cccc(Cl)c3)cc2)cc1)NC[C@H](O)c1cccc(Cl)c1,106%,104%,107%
O=C(NCc1ccc(C(=O)NC2CCCCC2)cc1)c1ccc(O)c(-c2ccc(Cl)c(Cl)c2)c1,2.46%,1.38%,1.41%
CCOC(=O)c1[nH]c2ccc(F)cc2c1NC(=O)CN1CCN(c2cccc(C(F)(F)F)c2)CC1,0.03%,0.43%,-2.97%
CN1CCN=C1c1ccc(NC(=O)Nc2ccc(C3=NCCN3C)cc2)cc1,13%,7.37%,5.87%
CCOc1ccc2c(=NN=Cc3ccccn3)cc(C)[nH]c2c1,9.68%,7.32%,6.78%
COc1cc(CNC[C@@H](O)[C@H](Cc2ccccc2)NC(=O)c2cc(C3CCCC3)cc(N3CCCC3=O)c2)cc(OC)c1,2.44%,5.82%,-1.06%
COc1ccc2nccc([C@@H](O)CN3CCC(NCc4cc5ccc(Cl)cc5[nH]4)CC3)c2c1,9.64%,12.1%,4.6%
Cc1ccc(S(=O)(=O)N(C)c2ccccc2C(=O)Nc2ccccc2Oc2ccccc2)cc1,-0.78%,-0.51%,-3.37%
CC(C)N(CCOc1ccc2c(c1)N(C(=O)Nc1cc(Br)cc(C(F)(F)F)c1)CC2)C(C)C,3.92%,2.23%,1.38%
COc1ccc(-c2onc(C(F)(F)F)c2-c2cc3ccccc3o2)c(O)c1,0.61%,0.82%,0.58%
CCCCOc1cc(CNCCCCCCNCc2cc(OCCCC)cc3ccccc23)c2ccccc2c1,4.98%,0.76%,-2.17%
